In ChEMBL document CHEMBL4296182, “CO-ADD screening of NIH NCI Diversity Set V”:
For part of these data: Entries with a potency or affinity are not part of this list.

What was measured:
Staphylococcus aureus = assay: Antibacterial activity against Staphylococcus aureus MRSA ATCC 43300 (CO-ADD:GP_020); MIC in CAMBH media using NBS plates, by Resazurin F(560/590); type: functional; conditions: Concentration 20 uM, ASSAY_TEST Inhibition of Bacterial Growth, detection method Resazurin, Fluorescence (ex560/em590), MEDIA CAMHB, plate type 384well, CORNING #3640, time 18 hr
Acinetobacter baumannii = assay: Antibacterial activity against Acinetobacter baumannii ATCC 19606 (CO-ADD:GN_034); MIC in CAMBH media using NBS plates, by Resazurin F(560/590); type: functional; conditions: Concentration 20 uM, ASSAY_TEST Inhibition of Bacterial Growth, detection method Resazurin, Fluorescence (ex560/em590), MEDIA CAMHB, plate type 384well, CORNING #3640, time 18 hr
Escherichia coli = assay: Antibacterial activity against Escherichia coli ATCC 25922 (CO-ADD:GN_001); MIC in CAMBH media using NBS plates, by Resazurin F(560/590); type: functional; conditions: Concentration 20 uM, ASSAY_TEST Inhibition of Bacterial Growth, detection method Resazurin, Fluorescence (ex560/em590), MEDIA CAMHB, plate type 384well, CORNING #3640, time 18 hr
Klebsiella pneumoniae = conditions: Concentration 20 uM; ASSAY_TEST Inhibition of Bacterial Growth; detection method Absorption (OD600); MEDIA CAMHB; plate type 384well; NBS; CORNING #3640; time 18 hr
Candida albicans = conditions: 20 µM
Cryptococcus neoformans = conditions: Concentration 20 uM; ASSAY_TEST Inhibition of Fungal Growth; detection method Resazurin; Absorption (OD600-OD570); plate type 384well; NBS; CORNING #3640

SMILES	Inhibition (Staphylococcus aureus)	Inhibition (Acinetobacter baumannii)	Inhibition (Escherichia coli)	Inhibition (Klebsiella pneumoniae)	Inhibition (Candida albicans)	Inhibition (Cryptococcus neoformans)
COC(=O)C1=CC(=O)N2CCN=C2S1	6.62%	15.89%	-3.52%	13.6%	3.42%	-1.02%
CC(C)N(C(=O)c1cccc([N+](=O)[O-])c1)C(C)C	9.59%	-13.76%	4.26%	0.52%	0.26%	-4.03%
COc1ccc(/C(C#N)=C/c2ccccn2)cc1	30.75%	-12.49%	21.69%	10.64%	7.54%	8.53%
Cn1c(=O)c2c(nc(N3CCCCC3)n2C)n(C)c1=O	9.93%	4.85%	2.17%	8.3%	4.05%	-7.82%
CN(C)c1ncnc2c1ncn2-c1ccccc1	-6.98%	-8.04%	0.85%	6.41%	1.36%	-5.49%
COc1cc(C(=O)C(=O)c2ccc(O)c(OC)c2)ccc1O	-3.81%	-13.36%	16.47%	8.6%	1.86%	-17.88%
CCCCC(=O)N(CCC)CCC	2.53%	-12.7%	10.06%	7.98%	-2.94%	-14.22%
CCCCCC(=O)N1CCCCC1	5.23%	-9.77%	7.04%	14.07%	3.39%	2.22%
Oc1ccc(-c2nc3ccccc3s2)c(O)c1	-7.97%	-9.73%	5.22%	6.81%	13.4%	-4.68%
O=C(Nc1ccc(Br)cc1)Nc1ccccc1Cl	14.34%	-1.5%	10.13%	5.62%	1.52%	-9.14%
CN1C(=O)c2ccccc2Cc2c(NCc3ccccc3)ncnc21	11.35%	7.35%	1.48%	18.62%	6.22%	-9.85%
OCc1ncccc1O	-1.04%	-10.34%	-5.68%	25.51%	3.22%	0.67%
Cc1cc(=O)[nH]/c(=N/N=C2/CCCCC2C)[nH]1 (stereo not given)	22.54%	-10.76%	10%	5.45%	-3.38%	-9.25%
CC(C)(C)C(=O)Nc1ccc(NC(=O)C(C)(C)C)cc1	-3.56%	6.93%	0.85%	26.03%	6.58%	1.66%
COc1cccc(-c2nnc(N)o2)c1	11.58%	-10.93%	4.71%	8.97%	1.68%	-2.41%
CC1(c2ccc3ccccc3c2)CCC(=O)O1 (stereo not given)	11.1%	-6.13%	7.71%	5.94%	2.15%	-9.46%
N=C(N)Nc1ccc(NC(=N)N)cc1	18.17%	-6.06%	9.96%	17.17%	-1.51%	-0.62%
C/C(=N\O)[C@H]1CC[C@H]2[C@@H]3CC[C@@H]4C/C(=N/O)CC[C@]4(C)[C@H]3[C@@](C)(O)C[C@]12C	13.92%	2.13%	6.69%	4.28%	2.6%	-11.49%
Cn1cnc([N+](=O)[O-])c1Sc1nc[nH]n1	12.64%	10.96%	6.64%	17.02%	2.6%	-9.11%
CCCCOc1nc2c(c(=O)n(C)c(=O)n2C)n1C	18.84%	14.19%	18.86%	3.58%	11%	10.8%
Cc1cc(NC(=O)Nc2cc(Cl)ccc2C)no1	-16.99%	4.24%	-3.34%	4.74%	19.4%	-2.52%
NC1=NC(Nc2ccccc2)=NC(c2ccccc2)N1 (stereo not given)	10.62%	4%	5.99%	5.54%	6.21%	-14.92%
O=C(COc1ccc([N+](=O)[O-])cc1Cl)N1CCOCC1	2.54%	4.52%	6.72%	6.01%	-1.21%	-16.6%
Nc1cc(Nc2ccc(Br)cc2)nc(N)n1	4.17%	10.22%	-12.19%	18.33%	4.62%	-4.88%
CCOC(=O)c1nnsc1-c1ccc(-c2snnc2C(=O)OCC)cc1	4.36%	3.04%	-11.2%	29.27%	6.68%	-3.34%

SMILES	Inhibition (Staphylococcus aureus)	Inhibition (Acinetobacter baumannii)	Inhibition (Escherichia coli)	Inhibition (Klebsiella pneumoniae)	Inhibition (Candida albicans)	Inhibition (Cryptococcus neoformans)
CC(=O)Nc1ccc2cc3ccc(NC(C)=O)cc3nc2c1	13.51%	10.7%	0.73%	15.61%	3.5%	-4.12%
CCOc1ccc(/C=C2\NC(=S)NC2=O)cc1	4.57%	-5.71%	-3.24%	22.87%	0.92%	-6.77%
COC(=O)Cc1[nH]c(S)nc1C(=O)OC	-11.54%	1.23%	-12.23%	0.59%	1.43%	19.86%
Cc1nc(C(N)=O)nc2ccccc12	17.26%	-10.29%	6.82%	15.63%	0.61%	1.62%
CCc1nc(NC(C)(C)C)c2cnn(-c3ccccc3)c2n1	6.25%	2.78%	2.08%	23.15%	15.4%	-0.88%
CC(=O)NC1=C/C(=C\[N+](=O)[O-])C=C1O	-1.13%	0.39%	10.35%	11.59%	0.53%	-2.2%
CC1=CC(C)(C(Cl)(Cl)Cl)C(C)=C/C1=N/O (stereo not given)	1.65%	-20.29%	8.83%	12.76%	4.85%	-11.97%
CSc1ccc2c(c1)C(N1CCN(C)CC1)Cc1ccccc1S2.O=C(O)/C=C\C(=O)O (stereo not given)	-0.23%	-8.02%	11.6%	5.53%	2.59%	-7.96%
CCOC(=O)CSc1nc2nc(Cl)c(Cl)[nH]c-2n1	22.58%	6.84%	-0.86%	8.77%	0.89%	3.6%
O=C(Nc1ccc(Cl)cc1)c1cc2c(cc1O)[nH]c1ccccc12	-1.15%	-12.34%	2.48%	13.56%	8.44%	-5.53%
O=S1(=O)CCC(N(/N=C/c2ccco2)c2ccccc2)C1 (stereo not given)	6.29%	-4.36%	-3.36%	6.93%	-2.37%	-1.06%
CC1(C)OC2C(CO)OC(n3cnc4c(S)ncnc43)C2O1 (stereo not given)	1.89%	-15.97%	11.94%	6.21%	4.06%	-14.25%
NS(=O)(=O)c1ccc(NC(=S)NC(=O)c2ccco2)cc1	17.92%	4.84%	10.07%	4.06%	1.47%	-12.16%
O=C(c1ccccc1)c1ccc(Sc2ccc([N+](=O)[O-])cc2)cc1	11.06%	-8.42%	1.44%	19.14%	2.18%	-2.51%
CCc1ccc(CCN2C(=O)c3ccccc3C2=O)nc1	9.03%	4.62%	-1.52%	17.62%	2.59%	-6.09%
O=C(Nc1cccc([N+](=O)[O-])c1)c1cc2ccccc2cc1O	-1.88%	-9.44%	23.78%	3.58%	12.7%	-10.5%
O=C(Nc1ccc(Nc2ccncc2)cc1)c1ccc([N+](=O)[O-])cc1	-5.06%	12.27%	7.64%	10.28%	3.08%	-7.15%
CCCCSc1cc(O)nc(N)n1	-2.6%	-7.06%	16.01%	10.64%	-1.45%	-8.65%
CC1(C)CC(Nc2ccc(Nc3ccccc3)cc2)CC(C)(C)N1	6.04%	9.93%	-3.22%	10.49%	1.33%	-0.13%
CCOc1nsc(OCC)n1	10.98%	-19.84%	11.82%	-1.83%	5.3%	-10.38%
COC(=O)C(=Cc1ccccc1[N+](=O)[O-])C(=O)OC	-1.4%	-8.17%	9.13%	10.58%	9.98%	-18.32%
Brc1ccc(/N=N/c2ccc3ccccc3n2)cc1	10.21%	4.06%	-16.68%	5.4%	5.16%	43.68%
CSc1nc(N)c(C(=O)NC2CCCCC2)s1	30.14%	-5.51%	5.05%	13.28%	8.55%	-3.08%
NS(=O)(=O)c1cc2c(cc1Cl)NC(CC1CCCC1)NS2(=O)=O (stereo not given) [CYCLOPENTHIAZIDE]	1.39%	8.9%	-12.38%	7.07%	3.92%	5.84%
Nc1ccccc1SC1CC(=O)N(c2ccccc2Cl)C1=O (stereo not given)	-6.84%	10.38%	-12.68%	6.14%	15%	-0.17%
